# Screening results (PubChem BioAssay)
# This is a sample that favours compounds with a hit; in the whole collection about 2.5% have one here.
# VACV Venus inh – qHTS for Stage-Specific Inhibitors of Vaccinia Orthopoxvirus: Venus Reporter Primary qHTS | Potency, µM (series often up to 36.5 µM), for inactives: at the top dose activity change, negative = inhibition, actives largely listed as inhibitors | 0.46% of 330,000 active | Vaccinia virus Venus reporter expression, fluorescence | AID 720580, 2013; calls by dose curve; tested in A549 cells; also: nearly all actives have a fitted effect of over 30% in size
# Vaccinia mCherry – qHTS for Stage-Specific Inhibitors of Vaccinia Orthopoxvirus: mCherry Reporter Primary qHTS; Potency, µM (doses to about 36.5 µM), for the others: at the top dose activity change, negative = inhibition, most hits filed as inhibitors; 0.63% of 310,000 active; Vaccinia virus mCherry reporter infection, fluorescence; calls by dose curve; tested in A549 cells; also: nearly all actives have a fitted effect of over 35% in size
# LASV entry inh – qHTS for Inhibitors of binding or entry into cells for Lassa Virus; Lassa virus pseudotype entry inhibition, cell reporter; Potency, µM (highest dose often 37.9 µM), without a hit: top-dose activity change, negative = inhibition, most hits filed as inhibitors; 1.2% of 300,000 active; calls by dose curve; tested in HEK293 cells; also: nearly all actives have a fitted effect of over 50% in size
# MARV entry inh – qHTS for inhibitors of binding or entry into cells for Marburg Virus; 1.8% of 300,000 active; AID 540276, 2011; Marburg virus pseudotyped entry inhibition, cell reporter; Potency, µM (series often up to 37.8 µM), without a hit: top-dose activity change, negative = inhibition, most hits filed as inhibitors; calls by dose curve; tested in HEK293 cells
# * marks the source's active call; other numbers are inactive results; i = inactive; ? = inconclusive; . = no result shown; ! = not active in a repeat; [ ] = dose if it differs, or a comment. % is scaled to controls: 0 for no effect and ±100 for the full control effect; potency is read from the fitted curve at half-maximal effect.
SMILES,VACV Venus inh,Vaccinia mCherry,LASV entry inh,MARV entry inh
C=CCn1c(SCc2csc(C)n2)nc2sc3c(c2c1=O)CCCCC3,.,.,?,-19.7%
CC(=O)N1CCCc2cc(S(=O)(=O)N3CCCC(C(=O)N4CCN(c5ccccc5)CC4)C3)ccc21 (stereo not given),?,?,-19.5%[46.1 µM],.
Cc1ccc(C(=O)N/C(=C\c2ccc(-c3cc(Cl)ccc3Cl)o2)C(=O)NCc2cccnc2)cc1,?,.,11.2µM*,?
COc1cc2c(cc1NC(=O)C(Cl)Cl)-c1ccc(NC(=O)C(Cl)Cl)cc1C2,10µM*,12.6µM*,?,?
COCC=CC1=CC2=CC(=O)C(C)(OC(=O)c3cnc4ccccc4n3)C(=O)C2=CN1CC1CC1 (stereo not given),.,.,.,58.0%[14.2 µM]
CN=c1scc(-c2cccs2)n1/N=C/c1ccccc1O,?,?,1.26µM*,0.282µM*
O=C(NCC1CCCCN1)c1cc(OCC(F)(F)F)ccc1OCC(F)(F)F (stereo not given),10µM*!,35.5µM*!,?,?
C=C[C@H]1CN2CC[C@H]1C[C@H]2[C@H](OC(=O)OCC)c1ccnc2ccc(OC)cc12,-13.5%,-17.3%,.,.
Nc1nc(-c2ccccc2)c(-c2ccccc2)s1,-8.2%,-11.3%,?,-7.7%
COc1ccc(CC2NCCC3(O)CCCCC23)cc1 (stereo not given),.,.,-0.1%,-1.3%
COc1cccc2cc(C(=O)NCc3ccco3)c(=O)oc12,-12.0%,-18.0%,8.0%,?
Cc1ccc(-c2noc(CCC(=O)N(C)c3ccccc3F)n2)cc1,-9.0%[7.34 µM],-13.7%[7.34 µM],?,19.3%[46.1 µM]
CCOC(=O)CNS(=O)(=O)c1cc(-c2n[nH]c(=O)c3ccccc23)ccc1C,-11.8%,-14.7%,17.0%,-8.7%
COc1cc(NS(C)(=O)=O)ccc1Cc1c2ccccc2nc2ccccc12,?,1.26µM*,.,.
CCOC(=O)C1C(=O)C=C(c2cccc(NS(C)(=O)=O)c2)CC1c1ccco1 (stereo not given),-13.9%,-19.2%,-2.5%,2.2%
O=C(Nc1ccc2c(c1)OCCO2)c1ccc(Br)cc1,-15.1%,i,?,3.98µM*
CN=c1scc(-c2cccs2)n1/N=C/c1ccc(O)c(O)c1O,-5.3%,-21.7%,?,?
COc1ccc(Nc2cc(C(=O)NCCCN(C)C3CCCCC3)c3ccccc3n2)cc1,-21.9%,-15.4%,?,10µM*
O=C(NCCc1nc2ccccc2n1CCCOc1ccc2ccccc2c1)C1CCCCC1,?,3.16µM*,.,.
Cc1c(C)c(C)c(/C=C/c2ccnc3ccccc23)c(C)c1C,4.2%,-22.7%,.,.
CCn1c(S[C@@H](C)C(=O)O)nc2sc3c(c2c1=O)CCC3,.,.,.,10.3%[46.1 µM]
N#C/C(=N\Nc1ccc(Cl)cc1)C(=O)c1ccccc1,?,-23.8%,?,11.2µM*
Cc1nc2ccc(NC(=O)c3ccccc3)cc2s1,.,.,7.0%,-15.2%
CCc1ccc(S(=O)(=O)/N=C2\C=C(Nc3ccc(O)cc3)C(=O)c3ccccc32)cc1,3.98µM*,?,4.47µM*,?
FC(F)(F)c1ccc(N/N=C/c2cccnc2)nc1,?,?,1.4%,13.6%[46.1 µM]
SMILES,VACV Venus inh,Vaccinia mCherry,LASV entry inh,MARV entry inh
Cc1cc(C)cc(CO[C@H]2C=C[C@@H](c3ccccc3)O[C@H]2CO)c1,.,.,.,-24.4%[14.2 µM]
Cc1c(Cl)cccc1N/C(SCC(=O)N1CCCCCC1)=C(/C#N)c1nc2ccccc2s1,-12.4%,i,?,11.2µM*
CC1=C(Br)C2=C(CC1)NC(=O)/C2=N\N1C(=O)C2CCCCC2C1=O (stereo not given),.,.,.,-17.8%
CCN(Cc1ccncc1)Cc1ccc2c(c1)CN(C(=O)c1ccc(C)cc1)CCO2,5.4%,-6.5%,.,.
Cc1ccc(C)c(NC(=O)/C(C#N)=C/c2cn(CC(=O)NCc3ccco3)c3ccccc23)c1,-11.9%,i,-17.1%,?
Cc1ccc(Nc2c(-c3ccccn3)nc3cccc(C)n23)cc1,-21.2%,12.6µM*,.,.
C/C=C(/C)C(=O)O[C@H]1C(C)=C2C([C@@H]1OC(=O)CCCCCCC)[C@@](C)(OC(C)=O)C[C@@H](OC(=O)CCC)[C@@]1(O)[C@H]2OC(=O)[C@@]1(C)O (stereo not given in full),.,.,.,0.708µM*
Cc1ccc(C(=O)NC(=S)Nc2ccc(NC(=O)c3cccc(Cl)c3)cc2)cc1,-4.8%,-9.8%,2.31µM*,1.26µM*
Cc1ccc(CNCc2c(C(=O)O)n(Cc3ccc(C)cc3)c3cc(C)ccc23)cc1,?,11.2µM*,?,.
Cc1cc2cc(CCNC(=O)C(=O)c3c[nH]c4ccccc34)c(=O)[nH]c2cc1C,-22.0%,-4.9%,12.6µM*,?
Cc1cnc(SCC2CCCO2)nc1C1CCCN(Cc2cc3c(cc2Cl)OCO3)C1 (stereo not given),-19.9%,-25.9%,.,.
O=C1NC(=O)/C(=C/c2cccc([N+](=O)[O-])c2)N1,-3.2%,?,.,.
CCNC(=O)COC(=O)c1cc(C)n(-c2ccccc2)c1C,-8.8%,i,5.1%[46.1 µM],3.9%[46.1 µM]
NC(CCc1ccccc1)c1csc(NC(=O)Nc2ccccc2Oc2ccccc2)n1 (stereo not given),11.2µM*,?,.,.
CN(c1ccccc1)S(=O)(=O)c1ccc(NC(=O)c2ccc(F)cc2)cc1,1.3%,i,?,17.8µM*
O=Cc1ccc(O)cc1,0.7%,-12.6%,.,.
CCCCCCN1C2=NCCN2c2ccccc21,.,.,-26.2%,?
Cc1ccccc1NC(=O)C(=O)NCC(c1ccc2c(c1)OCO2)N1CCN(c2ccccc2)CC1 (stereo not given),-12.1%,i,10µM*,.
Cc1ccc(NS(=O)(=O)c2cccc(C(=O)NCC3CCCO3)c2)cc1 (stereo not given),-14.4%,-22.7%,10µM*,?
O=C(N/N=C/c1ccccn1)c1cc(-c2ccc(Cl)s2)[nH]n1,-22.1%,12.6µM*,-15.1%[46.1 µM],-17.1%[46.1 µM]
CCCC(=O)NC(c1ccc(C(C)C)cc1)c1ccc2cccnc2c1O (stereo not given),-28.8%,?,4.47µM*,?
COc1cc(OC)c(NC(=O)C(=O)CC(=O)c2ccc(C)cc2C)cc1Cl,2.0%,?,8.2µM*,?
O=C(NCc1ccco1)c1cnn2c1N[C@@H](c1ccccc1)C[C@@H]2C(F)(F)F,.,.,.,-0.4%
CN(C)c1ccc(C=O)c(Cl)c1,-16.7%,i,.,.
CCCNC(=O)N1C2=NC(C(=O)OC)=C(C(=O)OC)[C@@H]3Nc4ccccc4[C@]23C[C@H]1C(=O)OC,.,.,?,3.2%[14.2 µM]
SMILES,VACV Venus inh,Vaccinia mCherry,LASV entry inh,MARV entry inh
COc1ccc2c(c1)C[C@@H](C)O[C@]21C(=O)Nc2ccccc21,.,.,.,70.8%[14.2 µM]
COc1ccc(Nc2nc(N)nc(CSC(=S)N3CCCCC3C)n2)cc1 (stereo not given),?,-21.1%,7.08µM*,?
Cc1onc(-c2ccccc2)c1C(=O)NCCN1Cc2ccccc2OC(c2ccsc2)C1 (stereo not given),-8.6%,-1.1%,.,.
COc1cc(-c2ccc(Cl)cn2)cc2c1OCCN(S(=O)(=O)C[C@]13CC[C@H](CC1=O)C3(C)C)C2,-7.7%,-18.0%,.,.
O=C1C(Cl)=C(Nc2ccc(O)cc2)C(=O)c2ccccc21,?,?,4.47µM*,?
COc1ccc(N2CCN(C(=O)CSc3nnnn3-c3ccc4c(c3)OCCO4)CC2)cc1,-27.5%,-29.9%,2.91µM*,-5.7%
CCCCCCN1C[C@H](n2cc(C3CC3)nn2)[C@@H](O)C[C@@H]1c1ccc(C)cc1,?,-27.7%,.,.
Cc1cc(O)c(C)c(O)c1/C=N/NC(=O)c1cccnc1,-23.3%,?,?,10µM*
